Reference: PubChem BioAssay

Experiments:
[1] = tested on: Botulinum neurotoxin type F light chain protease (Clostridium botulinum); experiment: Clostridium botulinum type F light chain protease inhibitors, microsphere substrate cleavage, validation (AID 588459); settings: multiplex microsphere protease substrate cleavage assay, flow cytometry; at 10 µM; stronger effect = higher value
[2] = molecular target: Botulinum neurotoxin type A (Clostridium botulinum) (UniProt P0DPI0); experiment: BoNT/A light chain protease inhibitors, biochemical, multiplex microsphere flow cytometry, validation set (AID 588460); settings: at 10 µM, stronger effect = higher value
Botulinum neurotoxin type A (Clostridium botulinum), sequence (P0DPI0 whole entry, looked up): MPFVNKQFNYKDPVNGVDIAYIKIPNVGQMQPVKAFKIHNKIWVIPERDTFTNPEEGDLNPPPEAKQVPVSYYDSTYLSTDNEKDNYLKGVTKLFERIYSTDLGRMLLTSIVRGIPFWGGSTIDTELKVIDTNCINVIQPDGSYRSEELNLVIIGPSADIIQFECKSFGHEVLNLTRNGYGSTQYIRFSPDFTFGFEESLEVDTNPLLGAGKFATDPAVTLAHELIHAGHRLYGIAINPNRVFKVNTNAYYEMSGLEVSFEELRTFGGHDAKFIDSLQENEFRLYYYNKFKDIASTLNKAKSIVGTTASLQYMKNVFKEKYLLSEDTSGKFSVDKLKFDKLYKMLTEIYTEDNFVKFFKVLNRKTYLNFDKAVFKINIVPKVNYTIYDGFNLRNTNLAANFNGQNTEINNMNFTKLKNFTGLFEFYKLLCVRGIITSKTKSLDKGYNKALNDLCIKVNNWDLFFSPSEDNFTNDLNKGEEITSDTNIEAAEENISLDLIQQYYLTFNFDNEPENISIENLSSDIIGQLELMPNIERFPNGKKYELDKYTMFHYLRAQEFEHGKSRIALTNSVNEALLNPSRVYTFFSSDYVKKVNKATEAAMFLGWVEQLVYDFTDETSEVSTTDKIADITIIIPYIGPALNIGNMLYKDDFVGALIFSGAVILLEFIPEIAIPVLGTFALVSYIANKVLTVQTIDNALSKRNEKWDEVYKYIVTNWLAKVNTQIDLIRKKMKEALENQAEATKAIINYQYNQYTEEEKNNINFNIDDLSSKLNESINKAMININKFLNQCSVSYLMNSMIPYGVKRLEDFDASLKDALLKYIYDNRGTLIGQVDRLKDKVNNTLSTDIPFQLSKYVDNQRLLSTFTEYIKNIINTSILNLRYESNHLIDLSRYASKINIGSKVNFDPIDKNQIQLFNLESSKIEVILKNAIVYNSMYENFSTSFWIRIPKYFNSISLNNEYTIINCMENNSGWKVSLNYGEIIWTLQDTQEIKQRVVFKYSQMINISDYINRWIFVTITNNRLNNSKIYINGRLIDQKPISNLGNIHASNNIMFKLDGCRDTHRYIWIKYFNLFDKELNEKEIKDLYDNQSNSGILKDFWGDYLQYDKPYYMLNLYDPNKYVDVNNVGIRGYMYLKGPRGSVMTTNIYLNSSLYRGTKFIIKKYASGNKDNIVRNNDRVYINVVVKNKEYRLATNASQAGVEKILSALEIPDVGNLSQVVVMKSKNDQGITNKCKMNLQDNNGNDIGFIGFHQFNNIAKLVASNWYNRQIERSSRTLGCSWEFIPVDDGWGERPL

[3] = molecular target: Lethal factor (Bacillus anthracis) (UniProt P15917); experiment: Bacillus anthracis lethal factor inhibition, microsphere flow cytometry protease assay, validation at 10 µM (AID 588461); settings: multiplex microsphere protease cleavage assay, stronger effect = higher value
Lethal factor (Bacillus anthracis), sequence (P15917 whole entry, looked up): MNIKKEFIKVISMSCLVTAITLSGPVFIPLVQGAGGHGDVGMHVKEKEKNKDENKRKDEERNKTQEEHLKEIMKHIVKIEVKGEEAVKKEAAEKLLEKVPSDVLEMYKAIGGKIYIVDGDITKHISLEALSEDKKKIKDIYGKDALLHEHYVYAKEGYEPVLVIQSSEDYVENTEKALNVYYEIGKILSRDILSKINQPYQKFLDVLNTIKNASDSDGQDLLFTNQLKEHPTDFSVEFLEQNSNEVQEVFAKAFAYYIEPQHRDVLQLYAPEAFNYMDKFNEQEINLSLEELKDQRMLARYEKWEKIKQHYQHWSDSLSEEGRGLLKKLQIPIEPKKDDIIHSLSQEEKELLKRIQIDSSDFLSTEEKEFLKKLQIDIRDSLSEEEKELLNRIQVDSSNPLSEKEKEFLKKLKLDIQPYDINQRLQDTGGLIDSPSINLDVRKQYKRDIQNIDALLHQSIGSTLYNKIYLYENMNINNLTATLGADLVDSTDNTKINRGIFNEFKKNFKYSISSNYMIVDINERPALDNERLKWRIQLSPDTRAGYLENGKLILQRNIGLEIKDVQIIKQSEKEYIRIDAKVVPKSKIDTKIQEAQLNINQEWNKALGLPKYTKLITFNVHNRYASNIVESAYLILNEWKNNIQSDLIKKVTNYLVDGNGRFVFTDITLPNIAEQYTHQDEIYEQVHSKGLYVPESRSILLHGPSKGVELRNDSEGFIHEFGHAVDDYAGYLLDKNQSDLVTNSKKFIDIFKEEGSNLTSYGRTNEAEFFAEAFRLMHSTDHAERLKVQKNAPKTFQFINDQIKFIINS

Measured: inhibition

CN(C)CCCNc1ncnc2c1cnn2-c1ccccc1
inactive: [1] 0.3% | [2] -0.3% | [3] -4%

O=C(O)c1ccccc1Nc1cccc(C(F)(F)F)c1
inactive: [1] -4.2% | [2] -0.9% | [3] 1.9%

CCCCN1C[C@H](O)[C@@H](O)[C@H](O)[C@H]1CO
inactive: [1] 1.9% | [2] -1% | [3] 0.7%

OC12CCCCC1C(c1ccc3c(c1)OCO3)N(Cc1cccc(F)c1)CC2 (stereo not drawn)
inactive: [1] -0.1% | [2] -1.3% | [3] -2.8%

CC(=O)N1CCN(c2ccc(NC(=O)/C=C/c3ccccc3)cc2)CC1
inactive: [1] 4.3% | [2] -0.3% | [3] -2.2%

CCOC(=O)C1=C(N)Oc2c(oc(CO)cc2=O)C1c1ccc(F)c(F)c1 (stereo not drawn)
inactive: [1] 2.1% | [2] 0.3% | [3] -2.3%

O=C(Cc1ccccc1[N+](=O)[O-])NCc1ccncc1
inactive: [1] -3.6% | [2] 0.9% | [3] -5.4%

O=C(Nc1ccccc1C(=O)N1CCCCCC1)c1ccccc1Cl
inactive: [1] -2.3% | [2] 0% | [3] -1.1%

Cc1c(OCC(F)(F)F)ccnc1CS(=O)c1nc2ccccc2[nH]1 (stereo not drawn)
inactive: [1] -1% | [2] -0.5% | [3] -2.4%

CN(C)c1cc(NC(=O)CN2CCOCC2)c2ccccc2n1
inactive: [1] 0% | [2] -1.5% | [3] -4.6%

O=C(NCc1ccc(N2CCCC2=O)cc1)c1ccc(F)cc1
inactive: [1] 5.2% | [2] -0.6% | [3] -3.8%
